According to PubChem BioAssay AID652067 (The Scripps Research Institute Molecular Screening Center, 2013):
The whole screen tested about 370,000 compounds, of which about 5,400 (1.5%) were called active. Many of the other results were omitted from the sample, so actives are more common in it than they were. Unmarked numbers belong to inactive results.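 Rule for the calls: active = activation above the mean of all tested compounds plus 3 SD (cut at about 5.5% in these data); inactive = the rest.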

What follows are compounds tested on DAF-12 nuclear receptor (Haemonchus contortus) (assay: hcDAF-12 driven luciferase reporter activation – cell-based, luminescence, HEK293, lit1-tk-luc reporter, primary screen (AID 652067;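 note: 100% = response to 3 µM Δ7-dafachronic acid high control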)). Conditions: HEK293 hcDAF-12 lit1-tk-luc reporter, at 6.8 µM, hits give high values, 0% DMSO, 100% Δ7-dafachronic acid.

Structure (SMILES) | activation
CC(=O)O[C@@]1(C(C)=O)CCC2[C@H]3C=C(C)C4=CC(=O)CC[C@@]4(C)C3CC[C@]21C (stereo partly specified) | -1.02%
O=C(N1CCOCC1)N(Cc1ccccc1)c1ccccn1 | -1.16%
Cn1cnc(C(F)(F)F)c1-c1ccc([N+](=O)[O-])cc1 | -1.54%
O=C(COC(=O)c1ccccn1)NNC(=O)c1ccc([N+](=O)[O-])cc1 | 1.23%
COC(=O)C[C@@H]1CC[C@@H]2[C@H](COc3ccc(NC(=O)c4cccc(F)c4)cc3C(=O)N2C)O1 | -2.02%
CN1[C@H](Cc2ccccc2)COc2cccc(N3CCSCC3)c2S1(=O)=O | 3.54%
O=C(CCCCCN1C(=O)C2C3C=CC(C3)C2C1=O)Nc1ccccc1 (stereo unspecified) | -1.48%
CCSC1(SCC)N=C(N)C2(C#N)C(c3ccccc3)NC(C)=CC12C#N (stereo unspecified) | -0.75%
COc1ccc(-c2cc(-c3nnc(SCc4ccc([N+](=O)[O-])cc4)n3N)[nH]n2)cc1 | -4.71%
Cc1ccc2cc(/C=N/Nc3ccc(C(=O)O)cc3)c(Cl)nc2c1 | 10.2% (active)
COc1cc(/C=C/C(=O)OCC(=O)NCCCc2ccccc2)ccc1O | -0.23%
O=C(c1cc2ccccc2o1)N1CCN(Cc2ccccc2)CC1 | -2.1%
COc1ccc(-c2onc(C)c2-c2ccc3c(c2)OCCO3)c(O)c1 | -2.41%
COc1ccc(C2CC(c3cccs3)=Nc3ccccc3S2)cc1OC (stereo unspecified) | 7.77% (active)
Nc1nonc1C(=O)NCCc1ccccc1 | -1.41%
O=C(N[C@H](C(=O)N1CCC[C@H]1C(=O)NCCc1ccccc1Cl)c1ccccc1)c1ccccc1 | -0.38%
Cn1c(=NC(=O)c2cnccn2)sc2ccccc21 | 3.28%
CCc1nc(N2CCN(C(C)=O)CC2)c2c3c(sc2n1)CCCC3 | 0.85%
C[C@H](O)[C@@H]1C(=O)N2CCc3c([nH]c4c(-c5ccc6c(c5)OCO6)cccc34)[C@@H]2C[C@@H]1N(C)C(=O)c1ccco1 | 1.47%

Structure (SMILES) | activation
O=C(OC12CCCN(C1)/C(=C/c1ccccc1)C2)c1ccco1 (stereo unspecified) | -0.35%
C/C(=N\N(C)C)c1ccc(OCCOc2ccc([N+](=O)[O-])cc2)cc1 | -0.12%
Nc1nc2cc(Cl)ccc2n1N | -0.75%
COc1ccccc1OCc1nc2ccccc2s1 | 17.9% (active)
O=C(NCc1cccs1)C1CCCN(S(=O)(=O)c2ccc([N+](=O)[O-])cc2)C1 (stereo unspecified) | -2.29%
O=C(OCC(=O)c1c[nH]c2ccccc12)c1cccc(O)c1 | 8.68% (active)
COc1ccc(C2COC(=O)C2=N)c(NC(=O)c2ccccc2)c1 (stereo unspecified) | 8.16% (active)
O=C(Nc1ccccc1C(F)(F)F)c1cc(-c2ccc(O)cc2)on1 | -0.51%
O=C(Nc1ncccc1O)c1ccc(S(=O)(=O)N2CCCCCC2)cc1 | 3.34%
CCOc1ccc(C(O)Cn2c(=N)n(CCN3CCCCC3)c3ccccc32)cc1 (stereo unspecified) | -0.25%
COC(=O)C1=C(C)NC(=S)NC1c1ccc(OC)cc1 (stereo unspecified) | -0.46%
O=C(COC(=O)c1cccc(Cl)c1)NC(=O)NCc1ccccc1 | 0.2%
Cc1cc(=O)[nH]c(SCC(=O)Nc2ccc(F)cc2F)n1 | -0.74%
Cn1c(SCC(=O)c2cccs2)nnc1-c1ccco1 | 0.02%
COC(=O)[C@]12C[C@H](CC(=O)NCCCN3CCCC3=O)C(=O)N(CCc3ccc(OC)c(OC)c3)C1=C[C@H](COCc1ccccc1)O[C@@H]2C | -0.83%
Cc1cc(C)n2ncc(C(=O)Nc3ccc4c(c3)OCCO4)c2n1 | -0.67%
O=C(NCCOc1ccccc1)c1ccccc1F | 6.22% (active)
CCc1c(C)nc2c(OC)cccc2c1Cl | -0.4%
O=S(=O)(c1cccs1)N1CCCc2nc(-c3ccc(Br)cc3)ccc21 | -0.17%

Structure (SMILES) | activation
CN[C@H]1C[C@H]2c3[nH]c4c(-c5ccccc5)cccc4c3CCN2C(=O)[C@H]1[C@H](C)O | 0.81%
O=c1cc(-c2ccccc2)[nH]c2cc(F)ccc12 | -0.52%
CCOc1ncccc1C(=O)OCC(=O)c1c[nH]c2ccccc12 | 4.68%
O=C1C(=O)N(Cc2ccc(-c3ccsc3)cc2)c2ccc(OC(F)(F)F)cc21 | 1.15%
COc1cccc(C(O)Cc2nc3ccccc3n2C)c1OC (stereo unspecified) | -0.39%
Cc1csc(NC(=O)CN2CCCCCC2)n1 | 0.84%
C#CCN([C@@H](C)C(=O)OCC)S(=O)(=O)c1ccc(Br)cc1F | -0.18%
Cc1ccccc1Nc1nc(N)nc(COC(=O)CCC(=O)c2ccc(F)cc2)n1 | -0.96%
COc1ccc(-c2cc(=O)oc3cc(OCC(=O)N[C@@H](Cc4c[nH]c5ccccc45)C(=O)O)ccc23)cc1 | 4.41%
CS(=O)(=O)N(Cc1ccccc1Cl)c1ccc(C(=O)NCc2cccnc2)cc1 | -2.13%
Cc1ccc(-c2cn3cc([N+](=O)[O-])ccc3n2)cc1 | 7.66% (active)
CCOC(=O)[C@]12CCCC=C1N(Cc1ccc(OC)cc1)C(=O)[C@@H]2CC(=O)NCc1cccs1 | -0.39%
Oc1ccc(Cl)cc1/C=N/c1nc2ccccc2[nH]1 | 5.95% (active)
O=C(Nc1ccccc1C(=O)NCCCn1ccnc1)c1ccc(Cl)cc1Cl | -0.66%
O=C(O)c1ccccc1-c1ccccc1C(=O)Nc1cccc2ccccc12 | 5.93% (active)
Cc1cnc(NC(=O)c2ccccn2)s1 | 5.94% (active)
COc1cccc(N2CCN(CC(=O)N(C)Cc3ccc(F)cc3)CC2)c1 | -2.02%
Cc1ccc(C(=O)NCC(=O)O)s1 | -0.44%
